Inconclusive results are not listed. Where a call stands in place of a potency, no number is given. Active and inactive are the calls of the source. Calls follow the shape of the dose curve; as a rule, active = well fitted curve in the direction sought with a large enough effect; inconclusive = small, poorly fitted or top-dose-only effect, or another doubt; inactive = no such curve, though single readings can be large; an effect the other way counts as inactive or inconclusive.
Columns and labels:
[1] = qHTS to identify inhibitors of the type 1 interferon - major histocompatibility complex class I in skeletal muscle: primary screen against the NCATS LOPAC collection (AID 1347405); conditions: iHSKM muscle cells, IFN-b-induced MHC-I HiBiT luminescence, 24 h; series mostly up to 45.9 µM;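 also: lytic HiBiT luminescence reporting HLA-B protein level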; also: potency is read from the fitted curve at half-maximal effect
In short: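 Cells: C25cl48 human myoblasts, HiBiT-tagged HLA-B*08:01, stimulated with IFN-beta 4.0 ng/ml. Compounds are titrated 1:4.3 over 7 points from 46 uM final and incubated 24 hrs; endogenous MHC class I is quantified by HiBiT lytic luminescence.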

[2] = qHTS for inhibitors of adenylyl cyclases using a fission yeast platform: a pilot screen against the NCATS LOPAC library (AID 1347410); conditions: S. pombe CHP2027, fbp1-GFP fluorescence, 18 h; series mostly up to 57.5 µM
In short: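 S. pombe CHP2027 (AC9-GNAS-PDE4D2) carrying a PKA-repressed fbp1-GFP reporter was exposed to LOPAC compounds (final up to 57 µM) for 18 h at 30C in the dark, in EMM with histidine, lysine and uracil; GFP gain-of-signal read by laser scanning cytometry.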

[3] = Validation qHTS assay for inhibitors of Activation Induced Cytidine Deaminase (AID): UDG Counterscreen signal (AID 1347427); conditions: biochemical UDG counterscreen, fluorescence signal; series mostly up to 115 µM
In short: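 Counterscreen read of UDG activity (2 U/mL, 4/3x) in the FRET deamination format with AID (1 uM, 4/3x), DJC20/DJC23 substrates (250 nM, 4x), 4 h at room temperature. NaOH stop, fluorescence at 560 ex/665 em.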

[4] = molecular target: Single-stranded DNA cytosine deaminase (Homo sapiens) (UniProt Q9GZX7); assay: Validation qHTS assay for inhibitors of Activation Induced Cytidine Deaminase (AID): AID signal (AID 1347429); conditions: Recombinant AID, FRET ssDNA deamination with UDG, fluorescence; series mostly up to 115 µM
In short: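 In this coupled qHTS, AID deaminates a FRET-labelled ssDNA substrate in the presence of UDG over 4 hr at room temperature. Compounds span up to 114 uM final.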

[5] = Primary qHTS for inhibitors of La Crosse Virus (LACV) - induced cell death in SH-SY5Y cells (AID 1508616); conditions: SH-SY5Y LACV cytopathicity rescue, ATP luminescence, 6 d; series mostly up to 9.63 µM;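 also: top concentration of the series differs between compounds; higher means more rescue of cells from virus-induced death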
In short: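 Readout was luminescence from ATPLite 1step added after a 6-day LACV infection (0.01 MOI) of SH-SY5Y cells that had received pin-transferred compound 24 hr after seeding.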

[6] = molecular target: Calcium and integrin-binding protein 1 (Homo sapiens) (UniProt Q99828); assay: Validation qHTS for Identification of Calcium Integrin Binding protein 1 (CIB1) Competitor (AID 1508618); conditions: CIB1-GST / FITC-alphaIIb peptide fluorescence polarization; series mostly up to 114 µM
In short: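 CIB1-GST (1 uM final) in 5 mM HEPES pH 7.4, 125 mM NaCl, 5 mM CaCl2, 0.01% Tween20 was preincubated 15 min at room temperature with compound (up to 114 uM), then FITC-alphaIIb peptide (100 nM) added for 15 min; fluorescence polarization read.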

[7] = Counterscreen qHTS for small molecule stabilizers of the endoplasmic reticulum resident proteome: GLuc-NoTag assay (AID 1508627); conditions: Gaussia luciferase NoTag secretion counterscreen, luminescence, thapsigargin 100 nM for final 4 h; series mostly up to 76.4 µM;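 also: SH-SY5Y cells given compound then 100 nM thapsigargin to empty ER calcium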
In short: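 SH-SY5Y cells stably expressing constitutively secreted GLuc without SERCaMP tag, exposed to compound for 19 hr, then to 100 nM thapsigargin for 4 hr at 37C. Medium luciferase was read by coelenterazine luminescence without lysis.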

Chain of Single-stranded DNA cytosine deaminase (Homo sapiens) (Q9GZX7 whole entry, looked up): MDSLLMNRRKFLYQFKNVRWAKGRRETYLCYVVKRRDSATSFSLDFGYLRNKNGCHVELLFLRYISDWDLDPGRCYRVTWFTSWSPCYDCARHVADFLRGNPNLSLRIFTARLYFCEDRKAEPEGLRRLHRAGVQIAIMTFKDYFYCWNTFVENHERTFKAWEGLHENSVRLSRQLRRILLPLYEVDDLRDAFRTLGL
Chain of Calcium and integrin-binding protein 1 (Homo sapiens) (Q99828 whole entry, looked up): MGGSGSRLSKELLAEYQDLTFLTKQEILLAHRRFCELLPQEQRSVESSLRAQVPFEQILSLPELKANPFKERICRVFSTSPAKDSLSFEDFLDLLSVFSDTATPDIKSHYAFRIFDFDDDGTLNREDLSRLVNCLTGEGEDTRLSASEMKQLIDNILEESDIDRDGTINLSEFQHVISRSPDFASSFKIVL

SMILES | Potency [1] | outcome [2] | Potency [3] | Potency [4] | Potency [5] | Potency [6] | outcome [7]
Cc1[nH]c2ccc(O)cc2c1CCN | inactive | inactive | inactive | inactive | inactive | inactive | 
CC(C)(O)[C@@H]1C2OC(=O)[C@@H]1[C@]1(O)C[C@H]3O[C@]34C(=O)O[C@H]2[C@]14C (tested in a mixture with another compound) | inactive | inactive | inactive | inactive | inactive | inactive | 
NCCCP(=O)(O)O | inactive | inactive | inactive | inactive | inactive | inactive | 
C[C@H](N)Cc1cccc(C(F)(F)F)c1 | inactive | inactive | inactive | inactive | inactive | inactive | 
CC(C)(C)c1o[nH]c(=O)c1CC(N)C(=O)O (stereo unspecified) | inactive | inactive | inactive | inactive | inactive | inactive | 
C[C@H](Cc1ccc2c(c1)OC(C(=O)O)(C(=O)O)O2)NC[C@H](O)c1cccc(Cl)c1 | inactive | inactive | inactive | inactive |  | inactive | 
CN1CC[C@@]2(C)c3cc(OC(=O)Nc4ccccc4)ccc3N(C)[C@@H]12 | inactive | inactive | inactive | inactive |  | inactive | inactive
NC(C(=O)O)c1cc(=O)[nH]o1 (stereo unspecified) | inactive | inactive | inactive | inactive |  | inactive | 
COC(=O)N1CCN(C(=O)Cc2ccc(Cl)c(Cl)c2)C(CN2CCCC2)C1 (stereo unspecified) | inactive | inactive | inactive | inactive |  | inactive | 
C=CCN1C[C@@H](C)N([C@H](c2ccc(C(=O)N(CC)CC)cc2)c2cccc(OC)c2)C[C@@H]1C | inactive | inactive | inactive |  | inactive | inactive | 
C[N+]1(C)CCN(c2ccccc2)CC1 | inactive | inactive | inactive | inactive |  | inactive | 
CNc1ccc2oc(C[C@H]3O[C@@]4(CC[C@H]3C)O[C@H]([C@H](C)C(=O)c3ccc[nH]3)[C@H](C)C[C@H]4C)nc2c1C(=O)O | 3.98 µM (active) | inactive | inactive | inactive |  | inactive | 
C[C@@H]1O[C@@H](O[C@H]2C[C@@H](O)[C@]3(CO)[C@@H]4C(CC[C@]3(O)C2)[C@@]2(O)CC[C@H]([C@@H]3COC(=O)C3)[C@@]2(C)C[C@H]4O)[C@H](O)[C@H](O)[C@H]1O (stereo partly specified) | 1.12 µM (active) | inactive | inactive | inactive |  | inactive | 
NC(CCCCCP(=O)(O)O)C(=O)O (stereo unspecified) | inactive | inactive | inactive | inactive |  | inactive | 
Clc1cc(I)cc(Cl)c1NC1=NCCN1 | inactive | inactive | inactive | inactive |  | inactive | 
Oc1ccc2c3c1O[C@H]1c4[nH]c5ccccc5c4C[C@@]4(O)C(C2)N(CC2CC2)CCC314 (stereo partly specified) | inactive | inactive | inactive | inactive |  | inactive | 
CCCN(CCC)C1Cc2cc(OC)c(OC)cc2C1 | inactive | inactive | inactive |  | inactive | inactive | 

SMILES | Potency [1] | outcome [2] | Potency [3] | Potency [4] | Potency [5] | Potency [6] | outcome [7]
CC(=O)OCC1=C(C(=O)O)N2C(=O)[C@@H](NC(=O)CCC[C@@H](N)C(=O)O)[C@H]2SC1 | inactive | inactive | inactive |  | inactive | inactive | 
N#CCCN | inactive | inactive | inactive |  | inactive | inactive | 
Oc1ccc2c3c1O[C@H]1c4oc5ccccc5c4C[C@@]4(O)C(C2)N(CC2CC2)CCC314 (stereo partly specified) | inactive | inactive | inactive | inactive |  | inactive | 
COc1ccc2c(c1O)-c1cccc3c1[C@@H](C2)N(C)CC3 | inactive | inactive | inactive | inactive |  | inactive | 
Cc1c2ccncc2c(C)c2c1[nH]c1ccccc12 | 7.08 µM (active) | inactive | inactive | inactive |  | inactive | 
C[C@H](N)CN1CCc2ccc(Br)cc21 | inactive | inactive | inactive | inactive | inactive | inactive | inactive
CCCN1CC[C@@H]2c3cc(O)ccc3CC[C@@H]21 | inactive | inactive | inactive | inactive |  | inactive | 
C=CCN1CCC23c4c5ccc(O)c4O[C@H]2C(=O)CC[C@@]3(O)C1C5 (stereo partly specified) | inactive | inactive | inactive | inactive |  | inactive | 
C[N+](C)(C)CC#CCOC(=O)Nc1cccc(Cl)c1 | inactive | inactive | inactive | inactive |  | inactive | 
CCCN1CCC[C@@H](c2cccc(O)c2)C1 | inactive | inactive | inactive | inactive |  | inactive | 
NC(=O)c1ccc(OCC(O)CN2CC=C(c3ccc(F)cc3)CC2)cc1 (stereo unspecified) | inactive | inactive | inactive |  | inactive | inactive | 
c1ccc2c(N3CCNCC3)cccc2c1 | inactive | inactive | inactive | inactive | inactive | inactive | inactive
OC1CCCCC1N1CCC(c2ccccc2)CC1 (stereo unspecified) | inactive | inactive | inactive | inactive |  | inactive | 
NCCc1c[nH]c2ccc(C(N)=O)cc12 | inactive | inactive | inactive | inactive |  | inactive | 
NCC(CP(=O)(O)O)c1ccc(Cl)cc1 (stereo unspecified) | inactive | inactive | inactive | inactive |  | inactive | 
O=C1C=CC(=O)C=C1 | inactive | inactive | inactive | inactive |  | inactive | 
CN1C2CCC1CC(OC(c1ccccc1)c1ccccc1N)C2 (stereo unspecified) | inactive | inactive | inactive | inactive |  | inactive | inactive

Source: PubChem BioAssay (NCATS)
